Measured values published in publication PMC4336329 (PLoS ONE, 2015).
Screen size: about 310,000 compounds; about 14,000 (4.5%) showed an effect of 50% or more. Effects have a minus sign here. Shown is part of a subset that was picked to be rich in strong results.
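Further: peak tail current of the secondary pulse compared with the same well before compound.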

These compounds were tested against human ether-à-go-go-related gene (hERG) potassium channel (human, UniProt Q12809) (assay: primary screen, population patch clamp on CHO cells stably expressing hERG; higher = less effect of the substance).
Sequence of human ether-à-go-go-related gene (hERG) potassium channel (Q12809 whole entry, looked up): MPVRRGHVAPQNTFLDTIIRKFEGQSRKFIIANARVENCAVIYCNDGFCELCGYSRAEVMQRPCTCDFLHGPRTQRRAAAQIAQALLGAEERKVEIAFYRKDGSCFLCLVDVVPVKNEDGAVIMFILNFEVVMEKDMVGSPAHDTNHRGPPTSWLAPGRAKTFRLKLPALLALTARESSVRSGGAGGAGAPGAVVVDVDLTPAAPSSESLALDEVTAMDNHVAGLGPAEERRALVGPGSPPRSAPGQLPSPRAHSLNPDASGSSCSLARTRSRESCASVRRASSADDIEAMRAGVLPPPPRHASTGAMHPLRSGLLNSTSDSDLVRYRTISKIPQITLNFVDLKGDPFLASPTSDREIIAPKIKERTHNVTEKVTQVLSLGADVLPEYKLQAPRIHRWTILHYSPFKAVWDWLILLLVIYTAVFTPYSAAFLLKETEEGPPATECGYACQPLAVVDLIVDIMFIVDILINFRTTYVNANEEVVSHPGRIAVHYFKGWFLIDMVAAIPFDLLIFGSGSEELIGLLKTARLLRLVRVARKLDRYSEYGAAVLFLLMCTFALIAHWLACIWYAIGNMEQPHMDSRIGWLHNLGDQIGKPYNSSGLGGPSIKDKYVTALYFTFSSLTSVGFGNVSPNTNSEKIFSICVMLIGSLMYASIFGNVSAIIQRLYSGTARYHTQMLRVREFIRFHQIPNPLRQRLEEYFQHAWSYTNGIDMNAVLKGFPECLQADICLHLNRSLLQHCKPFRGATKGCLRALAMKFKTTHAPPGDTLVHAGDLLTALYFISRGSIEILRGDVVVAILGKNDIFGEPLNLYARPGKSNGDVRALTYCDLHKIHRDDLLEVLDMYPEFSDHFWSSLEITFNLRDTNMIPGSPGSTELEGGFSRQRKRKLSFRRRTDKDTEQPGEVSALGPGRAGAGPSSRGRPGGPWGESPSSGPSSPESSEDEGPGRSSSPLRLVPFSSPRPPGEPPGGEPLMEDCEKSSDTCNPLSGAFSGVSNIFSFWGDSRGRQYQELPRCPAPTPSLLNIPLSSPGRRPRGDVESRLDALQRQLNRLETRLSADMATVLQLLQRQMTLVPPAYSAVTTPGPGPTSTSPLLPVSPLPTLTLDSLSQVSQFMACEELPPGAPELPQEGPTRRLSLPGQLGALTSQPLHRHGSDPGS
With `Cc1c(C(c2ccc(O)cc2)c2c(C)n(C)n(-c3ccccc3)c2=O)c(=O)n(-c2ccccc2)n1C` the “hERG current change (%, negative = inhibition) at 10uM” value was -7.93%. For `Cc1cccc(N(Cc2ccccc2)C(=O)c2cc(S(=O)(=O)N3CCOCC3)ccc2F)c1`, the “hERG current change (%, negative = inhibition) at 10uM” value was -5.69%. For `CCC1(c2ccccc2)NC(=O)N(CC(=O)Nc2cc(S(=O)(=O)N3CCOCC3)ccc2OC(C)C)C1=O` (centres unmarked), the “hERG current change (%, negative = inhibition) at 10uM” value was -55.7%. In the case of `Cc1cc(C(=O)COC(=O)C2=NNC(=O)CC2)c(C)n1-c1ccc(OC(F)F)cc1`, the “hERG current change (%, negative = inhibition) at 10uM” value is reported as -48.4%. In the case of `O=c1[nH]c(SCc2ccc(Cl)cc2)nc2ccccc12`, the “hERG current change (%, negative = inhibition) at 10uM” value is reported as 3.49%. `O=C(NC1CCN(Cc2ccc3ccccc3c2)CC1)c1ccccc1` was tested, and the “hERG current change (%, negative = inhibition) at 10uM” value was -66.3%. With `CNc1nc(-c2c(C)n(C)c3ccc(OC)cc23)cs1` the “hERG current change (%, negative = inhibition) at 10uM” value was 19.2%. In the case of `Cc1cc(C)nc(NC(=O)Cc2ccc(Cl)cc2)c1`, the “hERG current change (%, negative = inhibition) at 10uM” value is reported as -5.94%. In the case of `CCc1ccc(N2CC(C(=O)Nc3ccc(C)c(S(=O)(=O)N4CCOCC4)c3)CC2=O)cc1` (centres unmarked), the “hERG current change (%, negative = inhibition) at 10uM” value is reported as -34.6%. With `Cc1ccc(S(=O)(=O)Nc2c(C)n(C)n(-c3ccccc3)c2=O)c(C)c1` the “hERG current change (%, negative = inhibition) at 10uM” value was 9.47%. `Cc1ccc(CNc2nc(C)nc3sc4c(c23)CCC4)cc1` was tested, and the “hERG current change (%, negative = inhibition) at 10uM” value was -4.22%. For `O=C(CNC(=O)c1cccs1)c1ccc(Br)cc1`, the “hERG current change (%, negative = inhibition) at 10uM” value was 12.2%. For `OCC1CCCN(Cc2ccc(-c3ccccc3)cc2)C1` (centres unmarked), the “hERG current change (%, negative = inhibition) at 10uM” value was -28.4%. `CSc1ccc(NC(=O)NCCCN2CCC(Cc3ccccc3)CC2)cc1` was tested, and the “hERG current change (%, negative = inhibition) at 10uM” value was -75.9%. In the case of `CCN1C(=O)/C(=C\C=C2/C=CC=CN2CC)SC1=S`, the “hERG current change (%, negative = inhibition) at 10uM” value is reported as -5.68%. `COc1ccccc1-n1cc([C@@H]2C[C@H]3CN(c4ccccc4)C(=O)[C@]34CCCN24)cn1` was tested, and the “hERG current change (%, negative = inhibition) at 10uM” value was -17.1%. In the case of `O=C(COC(=O)C1CCCC1)Nc1ncc(Cl)cc1Cl`, the “hERG current change (%, negative = inhibition) at 10uM” value is reported as 5.91%. In the case of `Cc1ccc(S(=O)(=O)c2cnc(-c3ccccc3)nc2N2CCN(C)CC2)cc1`, the “hERG current change (%, negative = inhibition) at 10uM” value is reported as -49.1%. For `CCN(CC)S(=O)(=O)N1CCC(C(=O)NC2CCCc3ccccc32)CC1` (centres unmarked), the “hERG current change (%, negative = inhibition) at 10uM” value was -8%. With `O=C(C1CCCCC1)N1CCc2[nH]c3ccc(F)cc3c2C1` the “hERG current change (%, negative = inhibition) at 10uM” value was -3.94%. `O=C(O)CCn1c(=S)n(CCC(=O)O)c2ccccc21` was tested, and the “hERG current change (%, negative = inhibition) at 10uM” value was -1.59%. For `Cc1c(C)n(C)c2ccc(C(=O)NCCCN3CCN(C)CC3)cc12`, the “hERG current change (%, negative = inhibition) at 10uM” value was 14.9%. `Cc1ccc2cc(CCNC(=O)c3ccco3)c(=O)[nH]c2c1` was tested, and the “hERG current change (%, negative = inhibition) at 10uM” value was -13.6%. For `O=C(OCCN1C(=O)c2ccccc2C1=O)C1CCN(S(=O)(=O)c2cccs2)CC1`, the “hERG current change (%, negative = inhibition) at 10uM” value was -31.9%. In the case of `O=C(CCCNS(=O)(=O)c1cccc2nsnc12)NCCc1ccccc1`, the “hERG current change (%, negative = inhibition) at 10uM” value is reported as 5.61%. With `O=C(c1ccc(F)c(S(=O)(=O)N2CCOCC2)c1)N1CCN(c2ccc(F)cc2)CC1` the “hERG current change (%, negative = inhibition) at 10uM” value was -60.5%. For `CC(C)Cn1c(N)c(C(=O)COC(=O)c2ccccc2Cl)c(=O)n(C)c1=O`, the “hERG current change (%, negative = inhibition) at 10uM” value was -41.7%. In the case of `COCCCNCCCCOc1cccc(Br)c1.O=C(O)C(=O)O`, the “hERG current change (%, negative = inhibition) at 10uM” value is reported as -19.3%. `COc1ccccc1C(c1nnnn1Cc1ccccc1)N1CCN(C2CCCC2)CC1.Cl` (centres unmarked) was tested, and the “hERG current change (%, negative = inhibition) at 10uM” value was -35.5%. `COc1ccc(CN(CCC(c2ccco2)C(C)C)C(C)=O)cc1OC` (centres unmarked) was tested, and the “hERG current change (%, negative = inhibition) at 10uM” value was 0.825%. In the case of `O=C(Nc1ccc(C(=O)N2CCN(c3ccccc3)CC2)cc1)C1=CSCCO1`, the “hERG current change (%, negative = inhibition) at 10uM” value is reported as -39.8%. `COc1ccc(NC(=O)NCCCCc2ccccc2)cc1` was tested, and the “hERG current change (%, negative = inhibition) at 10uM” value was 1.06%. For `CCc1cc2c(=O)n(Cc3ccccc3)c(SC3CCOC3=O)nc2s1` (centres unmarked), the “hERG current change (%, negative = inhibition) at 10uM” value was -80.4%. In the case of `O=C(NCCc1ccccc1)C1CCN(S(=O)(=O)c2cccs2)CC1`, the “hERG current change (%, negative = inhibition) at 10uM” value is reported as -2.14%. In the case of `O=C(Nc1nnc(-c2ccc(Cl)cc2)o1)c1cccc(N2C(=O)CCC2=O)c1`, the “hERG current change (%, negative = inhibition) at 10uM” value is reported as 12.2%. In the case of `CCCC(=O)Nc1cccc(NC(=O)c2ccc([N+](=O)[O-])cc2Cl)c1`, the “hERG current change (%, negative = inhibition) at 10uM” value is reported as -14.5%. `CN(Cc1ccccc1)Cc1nc2c(c(=O)n(C)c(=O)n2C)n1Cc1ccc(F)cc1` was tested, and the “hERG current change (%, negative = inhibition) at 10uM” value was -55.6%. In the case of `O=C(COc1ccc([N+](=O)[O-])cc1)N(C1CCCCC1)C1CCS(=O)(=O)C1` (centres unmarked), the “hERG current change (%, negative = inhibition) at 10uM” value is reported as -37%. In the case of `Cc1cccc(Nc2ncnc(N)n2)c1`, the “hERG current change (%, negative = inhibition) at 10uM” value is reported as 15.6%. For `Cc1cc(S(=O)(=O)N2CCOCC2)ccc1OCC(=O)Nc1ccc(F)cc1`, the “hERG current change (%, negative = inhibition) at 10uM” value was -18.9%. `Br.NC1(N)OC(CN2C(=O)c3ccccc3C2=O)CS1` (centres unmarked) was tested, and the “hERG current change (%, negative = inhibition) at 10uM” value was -5.75%.
